Laboratory results as given in PubChem BioAssay AID1159580 (chemical genetic matrix, 2015).
Screen size: about 5,500 compounds; about 2,000 (36%) were called active. Another 18% or so got no clear call; they are omitted. No stated cut-off is given here; in the data, active means normalized growth mostly below about 0.91 (no sharp cut-off); inconclusive means no clear call, values can overlap the other calls; inactive means mostly above about 0.92. The list shows a part of the results.

Assay: chemical genetic growth profiling, strain panel (AID 1159580);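 further: tested at 20 µM; growth read once vehicle control cultures reached saturation at 30 °C; 1 = growth at the plate median or of vehicle wells; lower values mean less growth of the strain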
Details: S. cerevisiae deletion strains, growth OD

Measured: normalized growth

N[C@H](C(=O)O)[C@H](O)C(=O)O
inactive: locus YAL013W, strain DEP1, hits give low values 0.972 | locus YAL040C, strain CLN3, hits give low values 0.965 | locus YCL061C, strain MRC1 (second series), hits give low values 0.994 | locus YDR150W, strain NUM1, hits give low values 1 | locus YDR363W, strain ESC2, hits give low values 0.987 | locus YER002W, strain NOP16, hits give low values 1 | locus YMR307W, strain GAS1, hits give low values 0.992 | locus YNL153C, strain GIM3, hits give low values 0.989 | locus YNL175C, strain NOP13, hits give low values 1.01 | locus YNL197C, strain WHI3, hits give low values 0.996 | locus YNL224C, strain SQS1, hits give low values 0.983 | locus YOR083W, strain WHI5 (second series), hits give low values 1.06 | locus YPL241C, strain CIN2, hits give low values 0.992
